Reference: ChEMBL document CHEMBL1961873, “Compounds: GSK PKIS; Assays: Nanosyn kinase panel” (2012)

What was measured:
[1] = tested on: Proto-oncogene tyrosine-protein kinase receptor Ret (Homo sapiens), P07949 [Y791F]; conditions: at 1 µM
[2] = target: Macrophage-stimulating protein receptor (Homo sapiens) (UniProt Q04912); conditions: at 0.1 µM
[3] = target: Macrophage-stimulating protein receptor (Homo sapiens) (UniProt Q04912); conditions: at 1 µM
[4] = target: Proto-oncogene tyrosine-protein kinase ROS (Homo sapiens) (UniProt P08922); conditions: at 0.1 µM
[5] = target: Proto-oncogene tyrosine-protein kinase ROS (Homo sapiens) (UniProt P08922); conditions: at 1 µM
[6] = target: Proto-oncogene tyrosine-protein kinase Src (Homo sapiens) (UniProt P12931); conditions: at 0.1 µM
Chain of Proto-oncogene tyrosine-protein kinase Src (Homo sapiens) (P12931 2-536 limits assumed): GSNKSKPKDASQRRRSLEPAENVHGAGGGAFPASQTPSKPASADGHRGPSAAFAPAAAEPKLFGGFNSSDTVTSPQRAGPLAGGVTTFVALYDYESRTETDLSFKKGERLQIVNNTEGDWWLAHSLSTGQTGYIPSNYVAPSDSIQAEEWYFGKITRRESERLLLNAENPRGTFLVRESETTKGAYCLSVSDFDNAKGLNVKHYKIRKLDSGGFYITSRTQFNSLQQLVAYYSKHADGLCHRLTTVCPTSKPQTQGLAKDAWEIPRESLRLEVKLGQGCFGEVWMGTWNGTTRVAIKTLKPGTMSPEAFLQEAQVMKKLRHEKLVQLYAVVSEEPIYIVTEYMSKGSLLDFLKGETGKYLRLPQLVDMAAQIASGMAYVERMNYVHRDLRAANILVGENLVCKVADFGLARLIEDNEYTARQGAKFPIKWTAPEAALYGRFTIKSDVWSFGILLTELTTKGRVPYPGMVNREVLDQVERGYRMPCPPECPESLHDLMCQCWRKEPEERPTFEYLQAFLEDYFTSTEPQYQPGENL

[7] = target: Proto-oncogene tyrosine-protein kinase Src (Homo sapiens) (UniProt P12931); conditions: at 1 µM
[8] = target: Tyrosine-protein kinase Srms (Homo sapiens) (UniProt Q9H3Y6); conditions: at 0.1 µM
Chain of Tyrosine-protein kinase Srms (Homo sapiens) (Q9H3Y6 whole entry): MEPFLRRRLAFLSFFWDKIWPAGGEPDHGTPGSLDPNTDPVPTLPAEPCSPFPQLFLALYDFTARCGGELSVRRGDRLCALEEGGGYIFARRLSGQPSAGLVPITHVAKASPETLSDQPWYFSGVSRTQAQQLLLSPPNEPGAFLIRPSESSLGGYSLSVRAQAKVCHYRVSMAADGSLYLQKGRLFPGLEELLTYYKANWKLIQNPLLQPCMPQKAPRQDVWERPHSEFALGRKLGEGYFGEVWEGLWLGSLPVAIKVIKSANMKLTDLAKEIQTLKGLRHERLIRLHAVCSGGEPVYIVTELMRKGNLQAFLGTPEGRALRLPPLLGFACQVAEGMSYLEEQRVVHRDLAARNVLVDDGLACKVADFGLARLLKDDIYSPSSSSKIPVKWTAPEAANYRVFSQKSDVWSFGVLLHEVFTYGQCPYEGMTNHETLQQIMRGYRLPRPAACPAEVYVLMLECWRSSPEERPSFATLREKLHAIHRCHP

[9] = target: Tyrosine-protein kinase Srms (Homo sapiens) (UniProt Q9H3Y6); conditions: at 1 µM
[10] = target: Tyrosine-protein kinase SYK (Homo sapiens) (UniProt P43405); conditions: at 0.1 µM;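 further: reported percentages are mean inhibition values for SYK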

Chain of Proto-oncogene tyrosine-protein kinase receptor Ret (Homo sapiens), P07949 [Y791F] (P07949 whole entry Y791F): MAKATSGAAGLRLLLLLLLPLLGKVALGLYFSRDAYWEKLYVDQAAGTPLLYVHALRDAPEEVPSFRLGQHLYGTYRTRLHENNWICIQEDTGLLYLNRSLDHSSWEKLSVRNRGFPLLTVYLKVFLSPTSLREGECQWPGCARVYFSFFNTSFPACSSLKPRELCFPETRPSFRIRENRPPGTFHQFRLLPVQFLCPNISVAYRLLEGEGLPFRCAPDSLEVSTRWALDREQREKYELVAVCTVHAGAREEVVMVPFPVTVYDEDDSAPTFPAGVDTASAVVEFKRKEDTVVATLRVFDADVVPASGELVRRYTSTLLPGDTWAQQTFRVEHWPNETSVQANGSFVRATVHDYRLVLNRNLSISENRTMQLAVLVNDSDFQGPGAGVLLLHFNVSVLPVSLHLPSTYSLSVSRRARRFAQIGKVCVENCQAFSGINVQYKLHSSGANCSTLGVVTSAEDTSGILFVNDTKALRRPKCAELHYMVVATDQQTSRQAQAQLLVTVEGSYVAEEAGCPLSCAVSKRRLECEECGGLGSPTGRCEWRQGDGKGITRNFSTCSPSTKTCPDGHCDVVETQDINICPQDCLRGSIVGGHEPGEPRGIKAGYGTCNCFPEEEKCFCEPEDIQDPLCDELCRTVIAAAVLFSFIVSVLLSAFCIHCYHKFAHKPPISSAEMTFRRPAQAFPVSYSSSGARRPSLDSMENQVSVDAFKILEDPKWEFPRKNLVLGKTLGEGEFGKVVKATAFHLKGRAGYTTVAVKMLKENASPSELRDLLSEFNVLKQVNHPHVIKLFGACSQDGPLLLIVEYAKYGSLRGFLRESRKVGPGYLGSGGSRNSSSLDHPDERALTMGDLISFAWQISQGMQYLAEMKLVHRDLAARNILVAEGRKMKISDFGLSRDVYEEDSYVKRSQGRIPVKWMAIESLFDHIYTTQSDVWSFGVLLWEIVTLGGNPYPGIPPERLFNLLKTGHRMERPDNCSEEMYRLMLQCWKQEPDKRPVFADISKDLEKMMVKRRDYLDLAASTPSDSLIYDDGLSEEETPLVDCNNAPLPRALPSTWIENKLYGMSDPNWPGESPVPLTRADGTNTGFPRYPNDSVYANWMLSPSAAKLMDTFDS
Chain of Macrophage-stimulating protein receptor (Homo sapiens) (Q04912 25-304 limits assumed): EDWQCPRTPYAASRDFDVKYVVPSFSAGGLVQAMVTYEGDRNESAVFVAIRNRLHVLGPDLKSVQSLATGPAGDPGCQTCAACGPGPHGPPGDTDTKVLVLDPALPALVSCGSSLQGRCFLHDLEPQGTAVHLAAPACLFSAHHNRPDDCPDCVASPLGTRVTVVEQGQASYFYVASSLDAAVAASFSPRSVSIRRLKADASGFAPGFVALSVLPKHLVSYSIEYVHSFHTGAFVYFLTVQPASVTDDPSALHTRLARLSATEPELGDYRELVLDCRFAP
Chain of Macrophage-stimulating protein receptor (Homo sapiens) (Q04912 310-1400 limits assumed): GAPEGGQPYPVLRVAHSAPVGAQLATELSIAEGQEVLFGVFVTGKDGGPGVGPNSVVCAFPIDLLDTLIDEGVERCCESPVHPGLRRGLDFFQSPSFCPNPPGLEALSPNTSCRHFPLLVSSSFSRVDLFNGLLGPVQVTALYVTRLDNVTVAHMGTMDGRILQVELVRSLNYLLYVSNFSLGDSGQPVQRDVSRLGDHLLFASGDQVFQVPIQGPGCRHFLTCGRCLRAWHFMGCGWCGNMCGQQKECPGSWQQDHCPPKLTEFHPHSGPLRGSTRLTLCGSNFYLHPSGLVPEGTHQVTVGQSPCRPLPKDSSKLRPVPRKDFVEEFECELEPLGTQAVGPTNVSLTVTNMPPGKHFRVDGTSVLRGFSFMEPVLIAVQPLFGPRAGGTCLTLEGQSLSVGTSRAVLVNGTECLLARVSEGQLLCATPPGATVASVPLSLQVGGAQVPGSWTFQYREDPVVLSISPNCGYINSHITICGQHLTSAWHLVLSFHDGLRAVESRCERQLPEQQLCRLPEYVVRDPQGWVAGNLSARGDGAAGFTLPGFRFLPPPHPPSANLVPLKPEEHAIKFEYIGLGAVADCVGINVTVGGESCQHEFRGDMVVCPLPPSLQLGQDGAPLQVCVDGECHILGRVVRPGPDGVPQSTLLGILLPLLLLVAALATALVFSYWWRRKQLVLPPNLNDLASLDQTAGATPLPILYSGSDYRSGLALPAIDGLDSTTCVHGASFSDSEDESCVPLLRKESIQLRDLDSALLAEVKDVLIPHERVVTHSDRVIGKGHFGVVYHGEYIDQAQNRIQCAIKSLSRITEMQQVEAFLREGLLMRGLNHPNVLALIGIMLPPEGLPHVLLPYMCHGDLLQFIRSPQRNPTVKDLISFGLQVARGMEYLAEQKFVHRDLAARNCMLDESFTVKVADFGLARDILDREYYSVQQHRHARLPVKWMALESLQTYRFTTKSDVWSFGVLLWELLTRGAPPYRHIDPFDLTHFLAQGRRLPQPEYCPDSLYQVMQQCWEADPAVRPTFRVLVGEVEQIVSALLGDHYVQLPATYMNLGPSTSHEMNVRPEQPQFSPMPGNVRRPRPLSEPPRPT

SMILES | inhibition [1] [%] | inhibition [2] [%] | inhibition [3] [%] | inhibition [4] [%] | inhibition [5] [%] | inhibition [6] [%] | inhibition [7] [%] | inhibition [8] [%] | inhibition [9] [%] | inhibition [10] [%]
COc1cc(/C=N/Nc2ncnc3c2cnn3C(C)C)ccc1O | 78.1 | 8.98 | 17.9 | 11.9 | 37.5 | 20.8 | 72.7 | 1.16 | 4.98 | -1.05
CC(C)c1ccc(Nc2nccc(-c3cnn4ncccc34)n2)cc1 | 13.4 | 1.98 | 16.8 | 19.2 | 62.4 | 1.55 | 13.4 | 1.68 | 3.15 | -6.64
Cc1ccc(NC(=O)CC2CC2)cc1-c1ccc(C(=O)NCC2CC2)cc1 | 28.8 | -0.78 | 1.45 | 4.69 | 8.56 | 4.43 | 8.28 | 0.3 | 5.61 | -2.32
Cc1ccc2c(-c3ccnc(Nc4ccc5c(c4)OCCO5)n3)c(-c3ccc(C(F)(F)F)cc3)nn2n1 | 5.72 | -0.07 | 4.33 | 1.22 | 2.46 | 1.69 | 5.52 | -0.03 | 0.07 | -0.8
c1ccc(Cc2nc3ccc(Nc4ncnc5ccccc45)cc3[nH]2)cc1 | 6.8 | 4.08 | 5.82 | 4.22 |  | 0.79 | 12.8 | -1.79 | -2.82 | 8.94
COc1cc2ncnc(Nc3ccc(C)c(O)c3)c2cc1OC | 90.1 | 1.46 | 2.44 | 1.94 | 10.2 | 22.9 | 70.5 | 2.71 | 18.7 | -4.37
COc1cccc(-n2ncc3c(N/N=C/c4ccc(C)cc4)ncnc32)c1 | 13.9 | 2.1 | 9.64 | 14.2 | 38.4 | 14.2 | 32.9 | -2.37 | -0.01 | 0.52
COc1ccc(-c2nn3ncccc3c2-c2ccnc(Nc3cccc(C(F)(F)F)c3)n2)cc1 | 6.6 | 0.53 | -3.48 | 2.58 | 4.13 | 6.2 | 10 | -1.6 | 1.75 | -1.06
Cc1ccc(C(=O)NC2CC2)cc1-c1ccc2[nH]ncc2c1 | -0.71 | -3.31 | -6.03 | 0.92 | 1.49 | -6.61 | -7.08 | -1.77 | 0.94 | -1.71
NS(=O)(=O)c1cccc(-c2cc3ccncc3cc2OCc2ccccc2)c1 | 18 | 3.72 | -2.44 | 10.8 | 17.1 | 5.87 | 11.2 | -1.16 | -2.93 | -6.65
C[C@@H](Oc1cc(-n2cnc3ccc(OCC4CCN(C)CC4)cc32)sc1C(N)=O)c1ccccc1C(F)(F)F | 18.4 | -0.38 | 9.36 | 0.2 | 7.21 | -1.27 | 21.3 | 1.72 | 2.5 | 0.48
NS(=O)(=O)c1ccc(-c2cc3ccncc3cc2OCc2ccccc2)cc1 | 8.79 | 3.44 | 8.77 | 5.03 | 11 | -0.21 | 6.83 | 0.62 | 1.62 | 2.96
O=C(Nc1ccc(Oc2ccc3[nH]c(NC(=O)c4ccco4)nc3c2)cc1)Nc1cc(C(F)(F)F)ccc1F | 82.3 | -2.7 | 17.2 | 0.05 | 11.1 | 7.67 | 37 | 3.74 | -0.11 | 1.01
Cc1cc(O)cc(C)c1/C=C/c1cncc(C(=O)N(C)C)c1 | 11.9 | 4.1 | 11 | 3.04 | 7.84 | 1.66 | 7.43 | 0.98 | 1.27 | -1.67
CN1CCN(C(=O)c2ccc(NC(=O)Nc3ccc(N(C)c4ccnc(Nc5ccc(CS(C)(=O)=O)cc5)n4)cc3)cc2)CC1 | 82.8 | 18.6 | 58.6 | 14.6 | 54.1 | 10.7 | 42.2 | 0.11 | 5.6 | -0.89
Cc1ccc(O)cc1Nc1ccnc2ccc(S(C)(=O)=O)cc12 | 89.5 | 5.15 | 6.07 | 5.41 | 8.68 | 92.2 | 95.1 | 27.4 | 69 | -7.79
NS(=O)(=O)c1ccc(N/N=C2\C(=O)Nc3ccc(Cl)cc32)cc1 | 22.3 | 3.12 |  | 4.68 | 4.73 | -2.96 | 14.1 | 0.76 | 0.2 | -0.57
Cc1cc(Cl)cc2c1NC(=O)C2=NNc1ccc(S(N)(=O)=O)cc1 | 11 | 0.92 | 0.34 | 2.22 | 3.14 | 5.04 | 5.85 | -1.17 | -2.07 | -4.26
N#Cc1c(NC(=O)c2ccccc2F)sc2c1CCCC2 | 1.78 | -0.97 | -3.33 | 1.04 | 0.32 | -4.11 | -4.48 | 2.55 | 1.79 | 0.7
CC(C)c1ccc2c(c1)NC(=O)/C2=N/Nc1ccc(S(N)(=O)=O)cc1 | 30.7 | 1.23 | -1.8 | 0.66 | 3.01 | 3.8 | 14 | 0.59 | 0.2 | 1.61
COc1ccc2ncnc(Nc3ccc(OCc4ccccc4)cc3)c2c1 | 11.5 | 2.03 | 4.46 | 1.06 | 3.14 | 2.84 | 8.82 | -1.19 | 0.6 | -3.74
O=C1Nc2ccc(-c3cccnc3)cc2C1=Cc1cc(Br)c(O)c(Br)c1 | 1.19 | -1.31 | 8.32 | 8.46 | 18.3 | 2.96 | 12.1 | 12.3 | 57.9 | -3.33
CCOc1nccc2c1nc(-c1nonc1N)n2CC | 28.7 | 10 | 5.31 | 5.15 | 11.8 |  | 5.71 | 3.59 | 5.69 | 1.77
[O-][S+]1CCN(Cc2ccc(-c3ccc4ncnc(Nc5ccc(OCc6ccccc6)c(Cl)c5)c4c3)o2)CC1 | 5.41 | 1.76 | 1.89 | 2.65 | 3.8 | 1.76 | 6.34 | -2.27 | -2 | 1.18
COC(=O)c1cncc(/C=C/c2c(C)cc(O)cc2C)c1 | 15.2 | -3.36 | 7.09 |  | 6.7 | 11.8 | 38.2 | 0.39 | 12.7 | -5.74
c1ccc(Nc2ncc(-c3ccccc3)o2)cc1 | 11.5 | 8.13 | 9.16 | 7.47 | 5.92 | 9.27 | 14.3 | 0.17 | 2.19 | 1.8
CCn1c(-c2nonc2N)nc2c(C#CC(C)(C)O)nc(OCCNC)cc21 | 28.9 | 6.88 |  | 6.88 | 6.96 | 8.38 | 11.9 | -1.55 | -2.34 | 1.27
NC(=O)c1sc(-n2cnc3ccccc32)cc1OCc1ccccc1Br | 15.3 | 9.12 | 9.57 | 7.48 | 10.1 | 7.25 | 12.9 | -2.72 | -2.44 | 0.26
